In the library only some 9.9% were active in any assay of this set; here they are far more common.
IL1B secr inh: blocks inflammasome-driven IL-1 beta release; THP-1 LPS/ATP IL-1B secretion, AlphaLISA, 16 h; stronger effect = lower value; actives 4.7% (n = 360,000); activity change, % at 57.5 µM; in the data active = activity change below about -50%; inconclusive = mostly about -30% to -49%
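THP-1 cells pretreated 1 hr with compounds (up to 57.5 uM final), then stimulated with LPS (250 ng/mL final) plus ATP (1.25 mM final); secreted IL-1B measured by AlphaLISA after 16 hr, decreased signal indicating inhibition.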
KB-3-1 cytotox: KB-3-1 parental cell cytotoxicity | KB-3-1 viability, CellTiter-Glo ATP luminescence, 72 h | actives 1.4% (n = 400,000) | Potency, µM (highest dose often 46.1 µM), actives largely listed as cytotoxic; note: nearly all actives have a fitted effect of over 60% in size
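Using CellTiter-Glo luminescence, growth of non-resistant KB-3-1 adenocarcinoma cells is assessed 72 h after pin-tool compound addition at 37 °C. Normalized responses across the concentration series yield fitted curves.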
MCF10A rereplic: inducers of DNA re-replication in MCF 10A breast cells; MCF 10A DNA re-replication, Hoechst nuclear intensity, 48 h; Potency, µM (series often up to 46.1 µM), most hits filed as activators; actives 2.9% (n = 350,000); note: nearly all actives have a fitted effect of over 50% in size
KB-V1 cytotox: kills drug-selected multidrug resistant KB-V1 cells; KB-V1 MDR cells viability, CellTiter-Glo, 72 h; Potency, µM (titrated, usually from 46.1 µM), actives largely listed as cytotoxic; actives 3.4% (n = 400,000); note: nearly all actives have a fitted effect of over 60% in size
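KB-V1 cells (P-gp-expressing MDR subline of KB-3-1) in phenol-red-free DMEM with 10% FBS were exposed to library compounds over a concentration series for 72 h at 37 degrees C. Viability read by CellTiter-Glo luminescence; concentration-effect curves fitted after normalization.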
SW480 rerep: inducers of DNA re-replication in SW480 colon cancer cells; actives 1.8% (n = 340,000); Potency, µM (titrated, usually from 46.1 µM), actives largely listed as activators; SW480 DNA re-replication, Hoechst DNA content imaging, 48 h; note: nearly all actives have a fitted effect of over 55% in size
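Quantitative HTS format with DMSO vehicle controls; 48 hr drug incubation at 37 C, then 40 min Hoechst staining and scanning imager measurement at 405 nm excitation.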
Numbers stand for hits; i = inactive; ? = inconclusive; nt = no result given; [ ] = remark or other dose. Unless noted, calls come from the whole dose curve; as a rule, active = well fitted curve in the direction sought with a large enough effect; inconclusive = small, poorly fitted or top-dose-only effect, or another doubt; inactive = no such curve, though single readings can be large; an effect the other way counts as inactive or inconclusive.

SMILES	IL1B secr inh	KB-3-1 cytotox	MCF10A rereplic	KB-V1 cytotox	SW480 rerep
COCCN(CC(=O)Nc1cccc(C)c1C)C(=O)c1oc2c(Cl)cccc2c1C	i	nt	i	nt	i
Cc1ccnc(NC(=S)N2CCN(c3cccc(N(C)C)c3)CC2)c1	nt	i	nt	i	nt
Cc1ccc(S(=O)(=O)Nc2ccc3cn[nH]c3c2)c(C)c1	i	i	i	i	16µM
CC(=O)c1ccc(-c2cccc(-c3nc4ccccn4c3NC3CCCCC3)c2)cc1	-66	?	?	?	?
COc1ccc(NC(=O)C2C3C=CC4(O3)C2C(=O)N(CCN2CCCCC2)C4C(=O)NC2CCCC(C)C2C)cc1 (stereo unspecified)	?	i	?	i	26µM
Oc1c(Br)cc(Br)cc1C=Nc1ccc2c(c1)OCCO2	i	i	i	i	i
Nc1ccccc1S(=O)(=O)C(F)F	i	i	i	i	i
Cc1cc(O)c(Sc2ncn[nH]2)cc1NS(=O)(=O)c1ccc(Cl)cc1	i	?	i	i	i
CCOC(=O)C1CCN(C(=O)CCC2CCCC2)CC1	i	i	i	i	i
CC(=O)c1c(C)n(CC(=O)NCc2ccc3c(c2)OCO3)c2ccccc12	i	16µM	?	2.9µM	?
CCc1ccc(-c2nc(CS(=O)CC(=O)NCCN3CCCCCC3)c(C)o2)cc1 (stereo unspecified)	-55.5	?	i	i	i
CC[C@@H](C)[C@@H](C(=O)N1CCN(C(=O)OC(C)(C)C)CC1)n1cc(CCCCNC(=O)OC(C)(C)C)nn1	i	?	?	21µM	i
O=C1NC(=O)C(c2ccccc2)(C2CCCC2)N1 (stereo unspecified)	i	i	i	?	i
CCN(CC)c1ccc(/C=N/n2nnnc2N)c(O)c1	i	16µM	?	?	?
Cc1ccc(-c2nnc3c(C(F)(F)F)nc4ccccc4n23)cc1	i	?	?	20.6µM	16.4µM
C[N+]1(CC(=O)c2ccc(Cl)cc2)CCOCC1	nt	i	nt	i	nt
CCC(=O)N/C(N)=N/c1nc(C)c2cc(C)c(C)cc2n1	nt	i	i	i	?
C[C@@H]1CN([C@H](C)CO)C(=O)CCCn2nncc2CO[C@H]1CN(C)C(=O)C1CCCCC1	i	i	nt	i	nt
Cc1ccc(-c2nc(CSc3nc4ccccc4c(=O)n3C)cs2)cc1	i	?	?	11.6µM	i
CCn1cc(CN2CCCC(C(=O)Nc3cccc(-c4cc5ccccc5[nH]4)c3)C2)c(C)n1 (stereo unspecified)	-53.4	i	?	i	?
Cc1ccc(-c2ccc(/C=C3\SC(N4CCOCC4)=NC3=O)o2)cc1	-95.4	i	23.1µM	i	18.4µM
O=C(COC(=O)c1cccc2c1C(=O)c1ccccc1C2=O)NC1CCCCC1	-132	i	i	21µM	i
CC(=O)N1CCN=C1SCc1ccc(C)cc1	i	i	i	i	i
O=C(CN(C(=O)Cn1nnc(-c2ccccc2F)n1)c1cccc2c1CCCC2)NCc1ccccc1	i	i	i	10.3µM	i
O=C(COc1ccccc1)N1CCN=C1SCc1cccnc1	i	i	i	i	i
SMILES	IL1B secr inh	KB-3-1 cytotox	MCF10A rereplic	KB-V1 cytotox	SW480 rerep
O=C(c1ccco1)N(CCCN1CCOCC1)c1nc(-c2ccc(Cl)cc2)cs1	?	i	10µM	i	?
CC(C)N(C(=S)NCc1ccccc1)c1ccccc1	-50	i	?	?	i
Nc1ccc(C(=O)OCC(=O)N2CCc3ccccc3C2)cc1[N+](=O)[O-]	i	i	?	i	?
CC(=O)c1cccc(NC(=O)/C=C/c2ccc([N+](=O)[O-])s2)c1	-104	?	3.7µM	21µM	2.9µM
CN1C(c2ccc(F)cc2)=CS/C1=C(\C#N)c1nnc2n1-c1ccccc1SC2	-78.6	i	11.6µM	i	i
O=C(/C(=C/O)N=Nc1cccc(C(F)(F)F)c1)c1ccccc1	-95	i	?	i	i
COc1ccc(CC(=O)Nn2c(-c3ccccc3)nc3ccccc3c2=O)cc1	i	i	i	?	i
Cc1ccccc1-c1nc2c3ccccc3nc(=S)n2[nH]1	i	i	7.3µM	i	i
CCOc1ccc(CNC(=O)c2c(C)nn(-c3ccc(F)cc3)c2-n2cccc2)cc1	nt	?	nt	13µM	nt
Cc1cccc(NC(=O)/C(C#N)=C\c2cc(C)n(-c3ccc(C(=O)O)cc3)c2C)c1	-78	i	i	i	i
CCNC(=O)c1cc2c(=O)n3cccc(C)c3nc2n(CCc2ccccc2)c1=N	i	?	?	i	?
COC(=O)c1cccc(NC(=O)/C=C/c2cccc([N+](=O)[O-])c2)c1	i	i	i	i	i
COCCn1c(SCC(=O)Nc2ccc(F)c(Cl)c2)nc2c(oc3ccccc32)c1=O	nt	i	nt	i	nt
Cc1cccc(OCCC(=O)Nc2ccc(C)c(S(=O)(=O)N3CCOCC3)c2)c1	i	?	i	i	i
CCNc1nc(SCCOc2ccc(C)cc2)nc(N(C)C)n1	i	?	?	?	i
COc1cc(CCC(=O)Nc2nnc(C)s2)cc(OC)c1OC	i	?	10.3µM	?	6.51µM
CN(CC(=O)Nc1ccccc1Cl)CC(=O)Nc1sc2c(c1C(N)=O)CCC2	?	i	3.26µM	i	?
CCOC(=O)c1ccc(NC(=O)Cn2nc(C)c3ccccc3c2=O)cc1	i	i	i	i	?
COc1cc(C(=O)N2CCCC(c3cc(C(=O)NCc4ccc(F)cc4)no3)C2)cc(OC)c1C (stereo unspecified)	i	i	nt	?	nt
CCN1C(=O)C(=O)N(CC(=O)c2cc(C)n(C3CC3)c2C)C1=O	i	i	i	i	i
CC(Nc1cc(N2CCN(C(=O)C(C)(C)C)CC2)ccc1[N+](=O)[O-])c1ccccc1 (stereo unspecified)	i	?	i	10µM	i
O=C(COC(=O)c1ccc(CSc2ccc(Cl)cc2)cc1)Nc1ccccc1	i	i	i	i	?
CCOc1ccc(CCNC(=O)c2cc3c(-c4ccccc4F)nn(C)c3s2)cc1OCC	nt	?	nt	i	nt
CC(C)CN1C(=O)C(=O)N(CC(=O)c2ccc3c(c2)CCCC3)C1=O	i	i	i	16.4µM	i
O=C(Cc1ccc([N+](=O)[O-])cc1)N1CCCCCC1	i	i	i	i	i
COc1cc(NC(=O)c2noc3c2CC(C(C)(C)C)CC3)cc(OC)c1OC (stereo unspecified)	nt	i	nt	16µM	nt
COc1ccccc1Cn1cnc2cccnc21	i	i	i	i	i
Cc1ccccc1CN1C(=O)c2ccccc2C1c1nnnn1Cc1ccccc1 (stereo unspecified)	i	i	nt	?	nt
O=C(Cn1nc(-c2ccc(Cl)cc2)ccc1=O)N1CCN(c2ccccc2)CC1	i	i	i	21µM	i
O=C(N/N=C/C(Br)=C/c1ccccc1)c1cc(-c2ccco2)[nH]n1	-68.3	?	7.31µM	?	i

Bioassay records from PubChem.
